The text below walks through data of PubChem BioAssay AID1509 (The Scripps Research Institute Molecular Screening Center, 2009).

In all, about 220,000 compounds went through this assay and about 770 (0.35%) were called active. The list comes from a sample in which actives are over-represented; it also holds similar structures and randomly drawn compounds. Unmarked numbers belong to inactive results. No stated cut-off is given here; in the data, active means activation above about 11%; inactive means the rest. Where a SMILES comes first, the peptide text is derived from it. [ ]: non-standard residue; d: D form. ξ: configuration not given here. ξM = CSCCC(N)C(=O)O

The target of this experiment is Sphingosine 1-phosphate receptor 4 (Homo sapiens) (UniProt O95977). As to the kind of experiment: activators of human S1P4 receptor – cell-based, primary screen (AID 1509).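 Further: 0% = DMSO vehicle and 100% = reference agonist.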 The conditions noted are these: S1P4-expressing cell line, agonist reporter assay; at 4.98 µM; stronger effect = higher value. Background: In a reporter assay the amount or activity of a reporter protein is the signal.
Sphingosine 1-phosphate receptor 4 (Homo sapiens), sequence (O95977 whole entry, looked up): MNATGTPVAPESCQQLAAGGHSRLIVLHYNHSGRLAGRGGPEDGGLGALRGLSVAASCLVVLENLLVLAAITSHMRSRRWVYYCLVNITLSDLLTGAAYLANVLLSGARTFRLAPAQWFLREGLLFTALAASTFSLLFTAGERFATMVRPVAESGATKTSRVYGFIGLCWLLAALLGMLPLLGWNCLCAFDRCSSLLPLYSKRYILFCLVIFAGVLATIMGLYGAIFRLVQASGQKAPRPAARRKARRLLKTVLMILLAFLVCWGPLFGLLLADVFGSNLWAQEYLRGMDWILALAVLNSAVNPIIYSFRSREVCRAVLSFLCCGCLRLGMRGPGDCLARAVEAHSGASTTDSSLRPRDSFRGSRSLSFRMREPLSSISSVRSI
With `Cc1ccc2c(c1)nnc1nnc(SCC(=O)O)n12`, the activation is 0.65%.
Then `O=C(COC(=O)c1ccccc1SCC(=O)NC1CCCCC1)NC1CCCCC1`, with 0.41%; and `N#Cc1c(NC(=O)C2CC(Cl)=CCC2C(=O)O)sc2c1CCCCC2` (configuration not stated), with 0.41%.
Then `O=C(CSc1nnc(C2CC2)n1Cc1ccccc1)Nc1cccnc1Cl`, with 0.19%; and `Cc1ccc(NC(=O)N2CCSc3ccccc32)cc1`, with 0.59%.
Then `CNC(=O)c1[nH]cnc1C(=O)N[C@@H](CC(C)C)C(=O)OC(C)(C)C`, with 2.22%; and `CS(=O)(=O)c1sc(C(=O)NC(=S)Nc2ccc(OC(F)(F)F)cc2)c2c1C=CCC2`, with -1.4%; and `CCC(C)NC(=O)N[C@@H](CCSC)C(=O)O` (some centres not stated), with 1.44%.
Turning to `CN(C)S(=O)(=O)c1ccc(Cl)c(NC(=O)COC(=O)CC(NC(N)=O)c2ccc(Cl)cc2)c1` (configuration not stated), the activation is 1.79%.
Then `CC(=O)Nc1ccc(Nc2c([N+](=O)[O-])cc(S(C)(=O)=O)cc2[N+](=O)[O-])cc1`, with -0.76%.
Then `CC(C)(C)C(=O)NCCCNc1ccc([N+](=O)[O-])cc1`, with 0.65%; and `Cc1ccccc1OCCC(=O)OCC(=O)NC(C)c1ccccc1` (configuration not stated), with -1.6%.
Then `Cc1ccc(CSc2nnc(-c3cnccn3)n2C)cc1`, with -0.85%; and `CC(=O)Nc1ccc(NC(=O)CSc2ncnc3c2cnn3Cc2ccccc2)cc1`, with -0.48%; and `COc1ccc(S(=O)(=O)NC(C)C)cc1C(=O)NC1CCCCC1`, with 1.54%.
On to `CC(=O)Nc1ccc(S(=O)(=O)N2CCN(c3ccc([N+](=O)[O-])c(NCCN4CCOCC4)c3)CC2)cc1`, for which the activation was 0.49%.
Then `CC(=O)NC(=S)Nc1ccc(NC(=O)c2cccnc2)cc1`, with -0.19%; and `CC(=O)c1ccc(S(=O)(=O)N2CCN(C(=O)/C=C/c3ccc4ccccc4n3)CC2)cc1`, with -0.28%; and `CC(Oc1ccc(Br)cc1Br)C(=O)NC1CCCC1` (configuration not stated), with 14.4% (active).
Then `Cc1csc(NC(=O)CSc2ccc(-c3ccc(F)cc3)nn2)n1`, with 0.5%; and `CN(Cc1ccccc1)C(=O)COC(=O)c1ccccc1Nc1ccccc1`, with -0.61%.
Take `O=C(Nc1ccc(Br)cc1)c1cccc(NC(=O)C2C3CC4OC(=O)C2C4C3)c1` (configuration not stated): the activation is 1.27%.
Then `COc1cccc2c1CCC(NC(C)=O)C2=O` (configuration not stated), with 1.12%; and `COc1ccc(CCNC(=O)C(Sc2ccccn2)c2ccccc2)cc1OC` (configuration not stated), with -2.85%.
Then `CC1=CC=CC2=N/C(=N\S(=O)(=O)c3ccc(F)cc3F)c3ccccc3CN12`, with 1.89%; and `Cc1c(NC(=O)Nc2ccccc2)cccc1[N+](=O)[O-]`, with 1.03%; and `COc1ccc(C(=O)N2CCc3cc(OC)c(OC)cc3C2c2cccc([N+](=O)[O-])c2)cc1` (configuration not stated), with 0.65%.
Consider `COc1ccccc1CNC(=O)CNC(=O)c1cn(-c2ccccc2OC)c(=O)c2ccccc12`, for which the activation was 16.9% (active).
In the case of `CCOC(=O)NNC(=O)c1ccc(Cl)cc1`, the activation was -0.78%.
Then `COc1ccc(C(=O)NN2C(=O)C3C(c4ccccc4)C=CC(c4ccccc4)C3C2=O)cc1` (configuration not stated), with -0.98%; and `COC(=O)CNC(=O)C(CCSC)NC(C)=O` (configuration not stated) (Ac-[ξM]-Gly-OMe), with 29.1% (active); and `Cc1ccc(SCC(=O)Nc2ccc3c(c2)OCCO3)cc1`, with -0.03%.
Then `CCCC(c1nnnn1C(C)(C)C)N1CCN(Cc2ccccc2)CC1` (configuration not stated), with 0.72%; and `CSc1sc(C(=O)NNC(=O)c2ccc(Cl)cc2)c2c1C=CCC2`, with 13.5% (active); and `CCOc1ccc(N2C(=O)CC(N(CCc3ccc(OC)c(OC)c3)C(=S)Nc3ccccc3)C2=O)cc1` (configuration not stated), with 1.87%.
Then `CCn1c(Cc2ccccc2)nnc1SCC(=O)Nc1ccccc1`, with -2.58%; and `O=C(CCCn1c(SCC(=O)c2ccc(F)cc2)nc2ccccc2c1=O)NCc1ccco1`, with 30.4% (active); and `O=C(NNS(=O)(=O)c1ccccc1)c1cnn(-c2ccc(Cl)cc2)c1C(F)(F)F`, with 1.09%.
As to `O=C(COC(=O)C1CCN(S(=O)(=O)c2ccc3c(c2)OCCO3)CC1)Nc1ccccc1OC(F)F`, the activation is 2.37%.
Then `Cc1nn(CC(=O)Nc2ccc(N(C)C)cc2)c(C)c1[N+](=O)[O-]`, with -0.79%; and `Cc1csc(/N=C/N(C)C)c1C#N`, with 0.51%.
Then `CCn1c(N)c(Br)c(=O)[nH]c1=O`, with 0.16%; and `Cc1cc(C)c(C#N)c(SCc2ccccc2C(=O)O)n1`, with 0.52%; and `Cc1ccc(CC(=O)Nc2cccc(C#N)c2)cc1`, with 1.55%.
Then `COc1ccc(N2C(=O)C(Cc3ccccc3)NC2=S)cc1` (configuration not stated), with 18.3% (active); and `N#Cc1ccccc1Sc1ccccc1C(=O)OCC(=O)NC1CCCCC1`, with 2.4%.
Turning to `COc1ccc(-n2c(C)cc(C(=O)CN3C(=O)NC4(CCc5ccccc54)C3=O)c2C)cc1` (configuration not stated), the activation was 16.1% (active).
`CSc1nc2nc3c(c(=O)n2[nH]1)CCC3`: the activation is -0.27%.
Then `COC(=O)c1cc(C(=O)N(Cc2ccccc2)c2ccccn2)cc([N+](=O)[O-])c1`, with 1.87%; and `O=c1c2ccccc2nnn1CSc1nnnn1-c1ccccc1`, with 0.58%; and `CC1CCCN(CC(O)COc2ccc3c(c2)OCO3)C1` (configuration not stated), with 0.61%.
Then `COc1ccc(C2CC(c3cccs3)=NN2c2ccc(F)cc2)cc1OC` (configuration not stated), with 19.4% (active); and `CC1(C)CC(=O)c2c(n(S(=O)(=O)c3ccccc3)c3ccc(NS(=O)(=O)c4ccccc4)cc23)C1`, with -0.65%.
Then `CCn1nnnc1SCC(=O)c1ccc(C)cc1C`, with -0.47%; and `CCC(C)(C)NC(=O)C1c2ccccc2Oc2ccccc21`, with 0.03%.
Regarding `CC(C)(C)n1cnnc1Sc1ccc([N+](=O)[O-])cn1`, the activation is -0.36%.
Then `O=C1COc2ccc(C(=O)COC(=O)C3CC(O)CN3S(=O)(=O)c3ccc(Cl)cc3)cc2N1` (configuration not stated), with 1.17%.
